For two compounds, inhibition results are on record in ChEMBL document CHEMBL1961873, “Compounds: GSK PKIS; Assays: Nanosyn kinase panel” (2012).

The target of test [1] is T1, Inhibitor of nuclear factor kappa-B kinase subunit epsilon (Homo sapiens) (UniProt Q14164).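 Also: reported values are averaged percent inhibition figures against human IKKε.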
T1 sequence (whole entry): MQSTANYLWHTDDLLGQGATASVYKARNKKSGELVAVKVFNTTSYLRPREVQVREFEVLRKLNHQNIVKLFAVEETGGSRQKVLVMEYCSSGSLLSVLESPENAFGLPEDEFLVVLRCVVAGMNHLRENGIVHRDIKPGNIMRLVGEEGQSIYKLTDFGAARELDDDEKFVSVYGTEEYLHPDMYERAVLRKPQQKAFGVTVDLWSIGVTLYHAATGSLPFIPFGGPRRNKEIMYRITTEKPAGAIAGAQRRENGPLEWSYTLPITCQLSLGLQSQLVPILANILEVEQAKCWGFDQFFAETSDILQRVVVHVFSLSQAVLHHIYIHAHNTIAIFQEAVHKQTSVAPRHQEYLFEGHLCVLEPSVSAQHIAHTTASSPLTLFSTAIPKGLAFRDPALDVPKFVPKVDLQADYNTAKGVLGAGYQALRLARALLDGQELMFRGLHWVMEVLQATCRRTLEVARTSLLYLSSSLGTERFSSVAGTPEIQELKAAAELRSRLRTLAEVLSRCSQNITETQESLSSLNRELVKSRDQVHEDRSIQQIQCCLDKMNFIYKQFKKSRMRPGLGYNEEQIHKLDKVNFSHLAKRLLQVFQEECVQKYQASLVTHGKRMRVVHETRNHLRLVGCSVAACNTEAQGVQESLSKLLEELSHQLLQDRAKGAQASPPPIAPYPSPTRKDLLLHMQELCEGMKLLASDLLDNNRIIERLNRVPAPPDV
The settings on record: at 1 µM.

Test [2] concerns the target T2, Serine/threonine-protein kinase Nek1 (Homo sapiens) (UniProt Q96PY6).
T2 sequence (whole entry): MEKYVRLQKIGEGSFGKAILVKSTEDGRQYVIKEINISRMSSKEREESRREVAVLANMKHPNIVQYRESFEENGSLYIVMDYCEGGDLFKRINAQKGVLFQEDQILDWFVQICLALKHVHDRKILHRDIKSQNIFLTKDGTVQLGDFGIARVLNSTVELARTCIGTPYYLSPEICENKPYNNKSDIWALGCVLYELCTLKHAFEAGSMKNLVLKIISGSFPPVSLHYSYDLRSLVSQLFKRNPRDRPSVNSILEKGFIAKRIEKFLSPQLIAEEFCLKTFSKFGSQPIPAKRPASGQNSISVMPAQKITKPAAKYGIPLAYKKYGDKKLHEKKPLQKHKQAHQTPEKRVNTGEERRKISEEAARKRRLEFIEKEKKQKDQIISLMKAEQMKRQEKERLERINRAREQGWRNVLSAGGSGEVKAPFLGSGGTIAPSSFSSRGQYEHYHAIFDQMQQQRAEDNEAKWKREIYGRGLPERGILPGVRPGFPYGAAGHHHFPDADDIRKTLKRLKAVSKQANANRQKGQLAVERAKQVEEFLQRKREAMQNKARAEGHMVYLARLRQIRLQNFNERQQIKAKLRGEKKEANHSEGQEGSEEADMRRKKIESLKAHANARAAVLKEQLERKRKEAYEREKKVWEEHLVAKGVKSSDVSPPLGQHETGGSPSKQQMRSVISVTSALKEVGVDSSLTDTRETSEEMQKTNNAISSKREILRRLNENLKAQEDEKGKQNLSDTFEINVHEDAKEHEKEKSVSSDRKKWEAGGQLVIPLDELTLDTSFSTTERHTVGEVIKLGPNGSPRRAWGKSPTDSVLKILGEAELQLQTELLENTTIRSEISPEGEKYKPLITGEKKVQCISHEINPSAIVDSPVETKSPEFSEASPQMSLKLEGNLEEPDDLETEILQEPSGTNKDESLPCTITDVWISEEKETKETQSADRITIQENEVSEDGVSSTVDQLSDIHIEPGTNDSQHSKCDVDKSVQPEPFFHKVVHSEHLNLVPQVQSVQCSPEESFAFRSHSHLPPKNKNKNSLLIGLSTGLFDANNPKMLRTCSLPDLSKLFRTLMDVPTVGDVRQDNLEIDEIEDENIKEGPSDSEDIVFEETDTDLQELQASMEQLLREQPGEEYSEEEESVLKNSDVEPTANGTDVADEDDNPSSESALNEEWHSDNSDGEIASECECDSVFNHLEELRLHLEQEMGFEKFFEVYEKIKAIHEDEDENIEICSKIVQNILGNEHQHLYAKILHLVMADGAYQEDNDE
The settings on record: at 0.1 µM.

Test [3] concerns the target T2, Serine/threonine-protein kinase Nek1 (Homo sapiens). The settings on record: at 1 µM.
In test [4] the target is T3, Serine/threonine-protein kinase Nek2 (Homo sapiens) (UniProt P51955).
T3 sequence (whole entry): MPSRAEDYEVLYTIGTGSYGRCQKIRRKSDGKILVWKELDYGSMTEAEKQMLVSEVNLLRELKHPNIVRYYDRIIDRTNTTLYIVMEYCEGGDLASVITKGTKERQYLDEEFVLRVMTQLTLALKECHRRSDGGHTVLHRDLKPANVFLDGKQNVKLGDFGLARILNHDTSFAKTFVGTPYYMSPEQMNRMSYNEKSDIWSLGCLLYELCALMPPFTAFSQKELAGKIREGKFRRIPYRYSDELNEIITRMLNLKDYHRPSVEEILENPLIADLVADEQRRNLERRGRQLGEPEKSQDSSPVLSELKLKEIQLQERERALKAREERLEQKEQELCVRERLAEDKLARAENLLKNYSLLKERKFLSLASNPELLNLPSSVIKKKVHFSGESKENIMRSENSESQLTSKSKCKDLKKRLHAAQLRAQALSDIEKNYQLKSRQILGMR
The settings on record: at 0.1 µM.

In test [5] the target is T3, Serine/threonine-protein kinase Nek2 (Homo sapiens). The settings on record: at 1 µM.
Test [6] deals with Serine/threonine-protein kinase Nek6 (Homo sapiens) (UniProt Q9HC98). The settings on record: at 0.1 µM.
Serine/threonine-protein kinase Nek6 (Homo sapiens), sequence (Q9HC98 whole entry): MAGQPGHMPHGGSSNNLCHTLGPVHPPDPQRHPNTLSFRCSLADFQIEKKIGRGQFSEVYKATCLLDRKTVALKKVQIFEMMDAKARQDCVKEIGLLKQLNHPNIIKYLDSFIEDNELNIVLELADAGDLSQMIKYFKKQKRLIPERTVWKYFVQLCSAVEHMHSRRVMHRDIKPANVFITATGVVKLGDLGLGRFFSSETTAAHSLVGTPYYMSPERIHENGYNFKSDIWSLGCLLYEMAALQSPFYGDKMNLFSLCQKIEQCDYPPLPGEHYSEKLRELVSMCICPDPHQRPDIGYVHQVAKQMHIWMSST
Test [7] shares this target. The settings on record: at 1 µM.
In test [8] the target is Serine/threonine-protein kinase Nek7 (Homo sapiens) (UniProt Q8TDX7). The settings on record: at 0.1 µM.
Serine/threonine-protein kinase Nek7 (Homo sapiens), sequence (Q8TDX7 whole entry, looked up): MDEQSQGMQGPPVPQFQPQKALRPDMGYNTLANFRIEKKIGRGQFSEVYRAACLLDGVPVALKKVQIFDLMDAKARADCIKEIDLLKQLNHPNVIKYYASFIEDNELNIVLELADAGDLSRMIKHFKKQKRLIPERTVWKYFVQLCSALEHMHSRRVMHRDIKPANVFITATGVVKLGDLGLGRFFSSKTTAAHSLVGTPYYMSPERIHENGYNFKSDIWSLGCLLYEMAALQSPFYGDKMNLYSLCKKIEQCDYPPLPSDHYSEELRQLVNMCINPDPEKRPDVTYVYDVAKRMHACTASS
For test [9] the target is unchanged. The settings on record: at 1 µM.
Test [10] addresses T4, Serine/threonine-protein kinase Nek9 (Homo sapiens) (UniProt Q8TD19).
T4 sequence (whole entry): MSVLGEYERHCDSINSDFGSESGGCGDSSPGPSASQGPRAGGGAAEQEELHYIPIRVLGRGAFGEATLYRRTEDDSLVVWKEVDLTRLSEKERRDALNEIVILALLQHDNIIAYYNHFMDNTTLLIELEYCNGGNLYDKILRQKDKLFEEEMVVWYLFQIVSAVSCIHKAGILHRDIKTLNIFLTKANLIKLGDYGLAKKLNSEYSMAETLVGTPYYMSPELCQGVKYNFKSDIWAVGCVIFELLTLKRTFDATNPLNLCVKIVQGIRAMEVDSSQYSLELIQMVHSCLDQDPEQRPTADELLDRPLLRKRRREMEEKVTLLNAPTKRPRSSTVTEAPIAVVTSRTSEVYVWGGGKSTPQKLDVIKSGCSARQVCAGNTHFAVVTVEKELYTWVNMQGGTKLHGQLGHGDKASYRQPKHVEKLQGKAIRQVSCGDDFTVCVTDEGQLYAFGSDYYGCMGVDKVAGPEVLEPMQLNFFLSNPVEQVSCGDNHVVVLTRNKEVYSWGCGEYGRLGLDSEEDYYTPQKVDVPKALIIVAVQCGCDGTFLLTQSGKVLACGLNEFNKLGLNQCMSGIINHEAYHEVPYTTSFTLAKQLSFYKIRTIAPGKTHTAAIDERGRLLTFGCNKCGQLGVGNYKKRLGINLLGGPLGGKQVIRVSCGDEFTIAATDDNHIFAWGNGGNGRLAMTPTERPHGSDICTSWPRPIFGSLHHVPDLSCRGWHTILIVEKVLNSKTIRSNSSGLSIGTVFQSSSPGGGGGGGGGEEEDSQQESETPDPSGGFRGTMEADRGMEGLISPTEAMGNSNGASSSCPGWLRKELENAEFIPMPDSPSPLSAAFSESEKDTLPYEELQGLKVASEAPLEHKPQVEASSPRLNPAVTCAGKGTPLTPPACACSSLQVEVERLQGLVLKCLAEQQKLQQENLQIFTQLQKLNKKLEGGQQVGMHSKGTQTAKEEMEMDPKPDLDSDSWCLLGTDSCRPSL
The settings on record: at 0.1 µM.

The target of test [11] is T4, Serine/threonine-protein kinase Nek9 (Homo sapiens). The settings on record: at 1 µM.
The target of test [12] is Serine/threonine-protein kinase PLK1 (Homo sapiens) (UniProt P53350). The settings on record: at 0.1 µM.
Serine/threonine-protein kinase PLK1 (Homo sapiens), sequence (P53350 whole entry): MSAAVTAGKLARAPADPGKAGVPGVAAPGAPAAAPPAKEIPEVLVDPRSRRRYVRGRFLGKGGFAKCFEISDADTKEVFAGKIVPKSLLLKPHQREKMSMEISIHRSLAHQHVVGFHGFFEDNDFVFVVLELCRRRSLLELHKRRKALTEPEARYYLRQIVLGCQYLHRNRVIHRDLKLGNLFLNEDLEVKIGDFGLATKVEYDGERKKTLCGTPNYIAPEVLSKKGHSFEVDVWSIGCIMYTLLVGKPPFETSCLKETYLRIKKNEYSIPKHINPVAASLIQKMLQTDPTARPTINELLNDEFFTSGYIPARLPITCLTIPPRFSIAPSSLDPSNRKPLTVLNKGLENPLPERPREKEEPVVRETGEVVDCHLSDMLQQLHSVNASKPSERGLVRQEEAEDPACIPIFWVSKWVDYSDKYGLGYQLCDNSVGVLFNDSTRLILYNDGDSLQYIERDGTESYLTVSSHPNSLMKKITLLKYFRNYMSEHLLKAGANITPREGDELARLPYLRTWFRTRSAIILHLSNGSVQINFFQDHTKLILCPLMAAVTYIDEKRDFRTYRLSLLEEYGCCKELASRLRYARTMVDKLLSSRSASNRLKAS
The target is the same in test [13]. The settings on record: at 1 µM.
Test [14] concerns the target T5, Dual specificity protein kinase TTK (Homo sapiens) (UniProt P33981).
T5 sequence (whole entry): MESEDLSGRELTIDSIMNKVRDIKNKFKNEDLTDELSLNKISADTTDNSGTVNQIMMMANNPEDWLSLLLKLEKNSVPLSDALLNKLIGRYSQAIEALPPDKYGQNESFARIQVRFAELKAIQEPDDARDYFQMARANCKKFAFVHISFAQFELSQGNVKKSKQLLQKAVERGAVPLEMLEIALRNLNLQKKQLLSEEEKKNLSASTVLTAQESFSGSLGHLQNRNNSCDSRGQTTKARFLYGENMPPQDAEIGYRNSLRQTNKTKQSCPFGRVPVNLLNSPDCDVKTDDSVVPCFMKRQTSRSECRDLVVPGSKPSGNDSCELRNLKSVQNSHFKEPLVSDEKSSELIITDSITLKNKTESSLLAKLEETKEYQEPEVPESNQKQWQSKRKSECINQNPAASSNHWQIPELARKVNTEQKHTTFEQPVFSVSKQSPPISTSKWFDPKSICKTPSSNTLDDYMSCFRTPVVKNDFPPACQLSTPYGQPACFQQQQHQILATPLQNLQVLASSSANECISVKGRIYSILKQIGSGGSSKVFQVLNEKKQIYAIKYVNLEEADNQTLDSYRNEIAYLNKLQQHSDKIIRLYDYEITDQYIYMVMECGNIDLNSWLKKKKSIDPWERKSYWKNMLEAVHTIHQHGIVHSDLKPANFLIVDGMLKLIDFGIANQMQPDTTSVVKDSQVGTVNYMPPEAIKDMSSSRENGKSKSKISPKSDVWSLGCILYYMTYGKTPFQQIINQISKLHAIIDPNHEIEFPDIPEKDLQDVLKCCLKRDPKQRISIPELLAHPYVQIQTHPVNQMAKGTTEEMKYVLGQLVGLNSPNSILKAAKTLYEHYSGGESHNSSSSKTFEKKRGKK
The settings on record: at 0.1 µM.

For test [15], the system named is T6, Receptor-type tyrosine-protein kinase FLT3 (Homo sapiens), P36888 [D835Y].
T6 sequence (whole entry): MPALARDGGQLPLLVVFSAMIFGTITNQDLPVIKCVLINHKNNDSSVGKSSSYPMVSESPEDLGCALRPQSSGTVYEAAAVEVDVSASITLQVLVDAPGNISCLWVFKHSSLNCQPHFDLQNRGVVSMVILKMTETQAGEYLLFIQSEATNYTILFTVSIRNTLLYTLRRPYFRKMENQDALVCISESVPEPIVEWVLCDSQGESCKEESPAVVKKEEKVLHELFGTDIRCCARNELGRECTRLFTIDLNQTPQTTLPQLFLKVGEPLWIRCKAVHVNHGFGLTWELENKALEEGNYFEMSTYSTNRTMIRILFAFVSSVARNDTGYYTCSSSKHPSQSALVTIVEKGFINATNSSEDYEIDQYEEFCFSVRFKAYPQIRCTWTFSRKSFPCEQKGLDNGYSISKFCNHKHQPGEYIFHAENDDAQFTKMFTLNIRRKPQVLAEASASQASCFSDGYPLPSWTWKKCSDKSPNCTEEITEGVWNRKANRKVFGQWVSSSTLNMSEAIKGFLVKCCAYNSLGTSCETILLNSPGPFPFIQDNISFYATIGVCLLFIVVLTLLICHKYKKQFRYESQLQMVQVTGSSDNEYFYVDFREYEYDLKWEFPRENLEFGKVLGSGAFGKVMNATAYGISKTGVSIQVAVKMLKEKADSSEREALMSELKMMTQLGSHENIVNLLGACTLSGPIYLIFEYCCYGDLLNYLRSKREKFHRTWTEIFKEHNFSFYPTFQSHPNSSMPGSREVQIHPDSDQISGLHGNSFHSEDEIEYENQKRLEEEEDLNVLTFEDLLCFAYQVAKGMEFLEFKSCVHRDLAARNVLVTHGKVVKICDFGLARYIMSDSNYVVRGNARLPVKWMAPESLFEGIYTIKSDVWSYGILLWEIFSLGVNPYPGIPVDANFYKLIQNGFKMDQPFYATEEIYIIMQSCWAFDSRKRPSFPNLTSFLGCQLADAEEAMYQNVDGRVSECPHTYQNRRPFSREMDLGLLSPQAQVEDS
The settings on record: at 1 µM.

For test [16], the target named is Vascular endothelial growth factor receptor 3 (Homo sapiens) (UniProt P35916). The settings on record: at 0.1 µM.
Vascular endothelial growth factor receptor 3 (Homo sapiens), sequence (P35916 whole entry): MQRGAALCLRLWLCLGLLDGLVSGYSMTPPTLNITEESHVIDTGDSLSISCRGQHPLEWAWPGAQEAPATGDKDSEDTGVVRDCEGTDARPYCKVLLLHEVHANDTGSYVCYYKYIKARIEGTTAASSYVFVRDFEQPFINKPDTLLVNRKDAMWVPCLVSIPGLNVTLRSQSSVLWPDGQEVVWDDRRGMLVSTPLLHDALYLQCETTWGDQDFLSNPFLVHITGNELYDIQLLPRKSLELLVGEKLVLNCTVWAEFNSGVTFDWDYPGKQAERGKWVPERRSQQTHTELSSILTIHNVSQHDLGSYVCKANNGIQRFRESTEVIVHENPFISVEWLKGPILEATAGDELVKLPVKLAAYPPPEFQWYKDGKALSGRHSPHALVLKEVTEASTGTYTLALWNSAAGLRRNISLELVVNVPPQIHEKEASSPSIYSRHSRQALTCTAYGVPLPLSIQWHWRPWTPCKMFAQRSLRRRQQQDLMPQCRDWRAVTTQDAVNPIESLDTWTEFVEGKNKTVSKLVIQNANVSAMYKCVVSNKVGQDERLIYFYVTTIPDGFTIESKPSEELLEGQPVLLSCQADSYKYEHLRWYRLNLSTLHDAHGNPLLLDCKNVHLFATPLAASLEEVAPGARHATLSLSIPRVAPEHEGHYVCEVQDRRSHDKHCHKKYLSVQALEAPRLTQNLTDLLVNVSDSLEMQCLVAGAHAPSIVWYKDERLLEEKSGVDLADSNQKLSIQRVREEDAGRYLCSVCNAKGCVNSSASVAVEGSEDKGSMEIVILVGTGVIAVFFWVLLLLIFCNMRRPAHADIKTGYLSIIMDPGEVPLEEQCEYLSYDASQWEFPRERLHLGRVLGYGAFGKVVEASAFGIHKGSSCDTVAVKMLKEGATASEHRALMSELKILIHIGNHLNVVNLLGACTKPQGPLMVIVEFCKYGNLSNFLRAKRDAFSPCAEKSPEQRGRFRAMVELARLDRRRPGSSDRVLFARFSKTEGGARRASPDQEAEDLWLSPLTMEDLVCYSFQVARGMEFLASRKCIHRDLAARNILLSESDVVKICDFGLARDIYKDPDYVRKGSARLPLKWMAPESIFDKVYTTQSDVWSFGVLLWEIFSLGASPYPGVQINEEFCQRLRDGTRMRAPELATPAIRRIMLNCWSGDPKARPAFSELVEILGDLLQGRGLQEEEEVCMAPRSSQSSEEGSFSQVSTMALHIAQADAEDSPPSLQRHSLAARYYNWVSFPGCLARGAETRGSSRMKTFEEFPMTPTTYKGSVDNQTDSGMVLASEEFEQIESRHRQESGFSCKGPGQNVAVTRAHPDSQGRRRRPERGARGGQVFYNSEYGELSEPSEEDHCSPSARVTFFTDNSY
Test [17] shares this target. The settings on record: at 1 µM.
Test [18] has as its target Macrophage colony-stimulating factor 1 receptor (Homo sapiens) (UniProt P07333). The settings on record: at 0.1 µM.
Test [19] shares this target. The settings on record: at 1 µM.
Test [20] has as its target Tyrosine-protein kinase Fyn (Homo sapiens) (UniProt P06241). The settings on record: at 0.1 µM.

Macrophage colony-stimulating factor 1 receptor (Homo sapiens), sequence (P07333 whole entry): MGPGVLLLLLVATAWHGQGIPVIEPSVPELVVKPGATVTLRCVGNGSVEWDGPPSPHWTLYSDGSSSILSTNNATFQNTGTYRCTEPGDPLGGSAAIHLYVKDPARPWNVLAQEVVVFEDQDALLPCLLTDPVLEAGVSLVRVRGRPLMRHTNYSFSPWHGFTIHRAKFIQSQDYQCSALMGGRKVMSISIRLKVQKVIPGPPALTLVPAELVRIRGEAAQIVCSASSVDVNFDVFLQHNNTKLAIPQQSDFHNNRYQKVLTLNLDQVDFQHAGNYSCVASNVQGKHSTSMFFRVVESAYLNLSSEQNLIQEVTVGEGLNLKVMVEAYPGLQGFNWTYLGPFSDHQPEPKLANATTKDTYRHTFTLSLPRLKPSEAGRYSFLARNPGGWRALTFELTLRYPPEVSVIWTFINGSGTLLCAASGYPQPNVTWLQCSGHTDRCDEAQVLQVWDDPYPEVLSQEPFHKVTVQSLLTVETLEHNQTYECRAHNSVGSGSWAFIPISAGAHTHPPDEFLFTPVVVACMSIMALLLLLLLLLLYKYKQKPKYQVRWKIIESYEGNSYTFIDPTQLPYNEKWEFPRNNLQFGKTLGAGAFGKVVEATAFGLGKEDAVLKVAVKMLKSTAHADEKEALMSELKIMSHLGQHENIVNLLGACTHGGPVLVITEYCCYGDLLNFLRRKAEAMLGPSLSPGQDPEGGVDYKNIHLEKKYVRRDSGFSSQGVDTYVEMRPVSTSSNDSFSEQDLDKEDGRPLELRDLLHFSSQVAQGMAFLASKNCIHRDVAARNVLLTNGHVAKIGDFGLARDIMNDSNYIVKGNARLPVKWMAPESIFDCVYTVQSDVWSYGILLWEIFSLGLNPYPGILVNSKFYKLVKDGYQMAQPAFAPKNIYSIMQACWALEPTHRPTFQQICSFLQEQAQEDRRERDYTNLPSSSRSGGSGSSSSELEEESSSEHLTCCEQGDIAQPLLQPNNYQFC
Tyrosine-protein kinase Fyn (Homo sapiens), sequence (P06241 2-537 limits assumed): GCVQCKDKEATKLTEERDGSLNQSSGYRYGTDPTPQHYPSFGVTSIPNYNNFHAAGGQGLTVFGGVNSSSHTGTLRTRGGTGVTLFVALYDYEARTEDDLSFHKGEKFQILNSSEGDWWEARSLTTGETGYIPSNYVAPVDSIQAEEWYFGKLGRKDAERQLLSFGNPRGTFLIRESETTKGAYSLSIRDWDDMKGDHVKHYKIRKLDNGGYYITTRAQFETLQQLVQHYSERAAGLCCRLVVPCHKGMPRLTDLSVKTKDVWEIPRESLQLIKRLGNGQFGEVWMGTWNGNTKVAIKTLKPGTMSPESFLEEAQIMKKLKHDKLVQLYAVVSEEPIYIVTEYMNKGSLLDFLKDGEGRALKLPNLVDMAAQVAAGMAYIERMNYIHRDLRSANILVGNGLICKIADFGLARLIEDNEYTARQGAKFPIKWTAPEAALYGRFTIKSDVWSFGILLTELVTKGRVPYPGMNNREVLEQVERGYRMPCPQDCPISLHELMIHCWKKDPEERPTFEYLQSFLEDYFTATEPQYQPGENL

The term inhibition denotes the relative decrease from the control value, in per cent. On to `O=C(Nc1n[nH]c2cc(-c3ccccc3)ccc12)C1CC1`, for which the inhibition in [1] worked out at 4.27%; in [2], 1.53%; in test [3], 3.2%; in test [4], 5.82%; in test [5], 6.37%; in [6], 0.8%. The inhibition in test [7] is -0.52%; in test [8], 5.67%; in test [9] it was 3.1%; in test [10] it was 4.27%; in [11], 5.87%; in [12], 5.16%. Moreover, the inhibition in test [13] was determined as 2.83%; in test [14], 5.95%; in [15], 4.54%; in test [16], 16.2%; in [17] it was 16.9%; in [18], 4.54%. The inhibition in [19] amounted to 5.1%; in test [20] it was 1.14%.

`CCN(CC)Cc1ccc(Nc2nccc(-c3cnn4ncccc34)n2)cc1`: the inhibition in [1] is 17.8%; in [2], 2.8%; in test [3], 4.48%; in test [4], 4.07%; in [5], 3.41%; in [6], 1.02%. In addition, the inhibition in [7] is -0.16%; in test [8], 3.37%; in test [9], 9.4%; in test [10] it was 6.44%; in test [11], 13.7%; in test [12], 5.43%. Moreover, the inhibition in [13] was 8.15%; in test [14], 12.4%; in [15], 17.1%; in test [16], -5.53%; in [17], 0.13%; in test [18], 29.6%. Moreover, the inhibition was 68.9% in test [19] and -1.69% in test [20].
